Sampled rows, rich in hits. Any-hit rate of the full collection: about 12%.
PLK1 PBD block: blocks phosphopeptide binding to human PLK1 polo-box domain; Potency, µM, most hits filed as inhibitors; Plk1 PBD binding of FITC phosphopeptide, fluorescence polarization; AID 720504; actives 2.8% (n = 360,000); note: series mostly up to about 57 µM; nearly all actives have a fitted effect of over 65% in size
Target sequence (P53350 whole entry, looked up, the tested form may be a part): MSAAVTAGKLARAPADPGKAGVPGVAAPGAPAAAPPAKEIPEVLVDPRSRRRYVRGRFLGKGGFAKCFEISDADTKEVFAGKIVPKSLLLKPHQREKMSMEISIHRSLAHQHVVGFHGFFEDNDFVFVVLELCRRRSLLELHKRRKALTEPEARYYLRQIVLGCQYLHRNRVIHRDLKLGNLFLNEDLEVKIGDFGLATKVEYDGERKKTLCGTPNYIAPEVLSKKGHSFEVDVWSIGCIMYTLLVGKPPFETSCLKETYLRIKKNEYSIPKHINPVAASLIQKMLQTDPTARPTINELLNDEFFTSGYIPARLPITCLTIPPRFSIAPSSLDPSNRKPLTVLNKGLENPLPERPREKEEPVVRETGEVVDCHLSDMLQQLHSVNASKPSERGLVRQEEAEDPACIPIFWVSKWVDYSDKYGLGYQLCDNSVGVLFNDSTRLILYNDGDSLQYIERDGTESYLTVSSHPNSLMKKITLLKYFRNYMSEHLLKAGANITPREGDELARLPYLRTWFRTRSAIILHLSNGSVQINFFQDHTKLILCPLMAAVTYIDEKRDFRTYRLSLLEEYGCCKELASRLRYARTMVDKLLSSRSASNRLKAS
RORg inh: blocks mouse ROR gamma transcriptional activity. actives 5.4% (n = 310,000). Potency, µM (highest dose often 53.6 µM), actives largely listed as inhibitors. P51450. Drosophila S2 Gal4-RORgamma UAS-luciferase reporter, 20 h; note: nearly all actives have a fitted effect of over 60% in size
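Schneider cells (Drosophila), stable Gal4 DBD–ROR gamma + UAS-luc; 1 hr cmpd preincubation; Cu2+ induction 700 uM final; 20 hr ambient; luminescence.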
Gal4-VP16 FLuc: inhibits Gal4-VP16 luciferase reporter, ROR gamma counter-screen; Potency, µM (doses to about 53.6 µM), most hits filed as inhibitors; actives 3.5% (n = 310,000); Drosophila S2 Gal4-VP16 UAS-luciferase, luminescence, 20 h;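 note: Gal4-VP16 expression switched on by copper sulfate through the metallothionein promoter; nearly all actives have a fitted effect of over 50% in size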
Sfp inh: blocks B. subtilis Sfp PPTase activity. Q9F4F7. Biochemical Sfp PPTase activity, qHTS. Potency, µM, most hits filed as inhibitors. actives 3.5% (n = 310,000). AID 1490;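 note: the enzyme is Sfp with the accession as filed and its product quenches rhodamine fluorescence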
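Buffer: 50 mM Hepes-Na pH 7.6, 10 mM MgCl2, 0.01% Nonidet P-40, 0.01% BSA. Enzyme 15 nM, pre-exposed to compound 15 min; substrates then added and fluorescence change tracked over 30 min.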
ALDH1A1 block: blocks purified human ALDH1A1 activity; Purified ALDH1A1, NADH fluorescence, propionaldehyde substrate; Potency, µM (doses to about 75.3 µM), most hits filed as inhibitors; actives 7.3% (n = 220,000); active = well fitted inhibition curve with a large enough effect, not every such curve was filed as active; inconclusive = small, poorly fitted or top-dose-only effect, or another doubt; inactive = no such curve, though single readings can be large or run the other way
Numbers stand for hits; [ ] = dose if it differs, or a comment. Unless noted, calls come from the whole dose curve; as a rule, active = well fitted curve in the direction sought with a large enough effect; inconclusive = small, poorly fitted or top-dose-only effect, or another doubt; inactive = no such curve, though single readings can be large; an effect the other way counts as inactive or inconclusive.

`Cn1c(SCc2nn[nH]n2)nc2c1c(=O)n(Cc1ccccc1Cl)c(=O)n2C` gave PLK1 PBD block inactive, RORg inh inactive, Gal4-VP16 FLuc inactive, Sfp inh inactive and ALDH1A1 block inconclusive.
For COc1ccc(N=CC2=C(O)CC(C)(C)CC2=O)cc1OC the results were PLK1 PBD block inactive, RORg inh inactive, Gal4-VP16 FLuc inactive and Sfp inh inactive.
For Cc1ccc(C(=O)Oc2ccccc2N2C(=O)C3CCC(C)CC3C2=O)cc1 (stereo unspecified) the results were PLK1 PBD block inactive, RORg inh inactive, Gal4-VP16 FLuc inactive, Sfp inh inactive and ALDH1A1 block inconclusive.
`O=C(CNC(=O)c1nc[nH]c1C(=O)N1CCc2ccccc2C1)OCc1ccccc1` gave PLK1 PBD block 19µM, RORg inh 14µM, Gal4-VP16 FLuc inconclusive and Sfp inh inactive.
Screening COc1ccc(S(=O)(=O)N2Cc3ccccc3CC2C(=O)Nc2nccs2)cc1 (stereo unspecified) returned PLK1 PBD block inactive, RORg inh inactive, Gal4-VP16 FLuc inactive, Sfp inh inactive and ALDH1A1 block 5.01µM.
Cc1ccc(C)c(NC(=S)c2ccc3ccccc3n2)c1 was read as PLK1 PBD block inactive, RORg inh 2µM, Gal4-VP16 FLuc 5.6µM, Sfp inh inactive and ALDH1A1 block inactive.
CCC(C)NC(=O)C1CCC(CNS(=O)(=O)c2ccc3c(c2)CC(C)N3C(C)=O)CC1 (stereo unspecified) was read as PLK1 PBD block 24µM, RORg inh inactive, Gal4-VP16 FLuc inactive and Sfp inh inactive.
For Cn1c(/C=C/c2ccc([N+](=O)[O-])o2)nc2ccccc2c1=O the results were PLK1 PBD block inconclusive, RORg inh 6.3µM, Gal4-VP16 FLuc 6.3µM, Sfp inh inactive and ALDH1A1 block inconclusive.
COc1ccc(N=C2C(=O)N3CCCc4cccc2c43)cc1 was read as PLK1 PBD block inactive, RORg inh inactive, Gal4-VP16 FLuc inactive, Sfp inh inactive and ALDH1A1 block 0.035µM.
For Cc1ccc(NC(=O)CN2C(=O)S/C(=C\c3cc(C)n(C)c3C)C2=O)cc1 the results were PLK1 PBD block inactive, RORg inh inactive, Gal4-VP16 FLuc inactive, Sfp inh inactive and ALDH1A1 block inactive.
O=S1(=O)C2CC3C=CC2(O3)C(O)C(Cc2ccccc2)N1Cc1cccc(C(F)(F)F)c1 (stereo unspecified) was read as RORg inh inactive, Gal4-VP16 FLuc inactive and Sfp inh inactive.
Screening COc1ccc(-c2ccc(SCC(=O)NCc3ccco3)nn2)cc1OC returned PLK1 PBD block inactive, RORg inh inactive[10 µM], Gal4-VP16 FLuc inactive, Sfp inh 50.1µM and ALDH1A1 block inconclusive.
O=C(NCCc1ccc([N+](=O)[O-])cc1)c1ccccc1 was read as PLK1 PBD block inactive, RORg inh inactive, Gal4-VP16 FLuc inactive and Sfp inh inactive.
`COc1ccc2c(c1)[nH]c1c(N3CCSCC3)ncnc12` gave PLK1 PBD block inactive, RORg inh inconclusive, Gal4-VP16 FLuc inconclusive and Sfp inh inactive.
CCn1c(-c2cc(-c3ccc(OC(C)C)cc3)nc3ccccc23)n[nH]c1=S was read as PLK1 PBD block inactive, RORg inh 13µM, Gal4-VP16 FLuc inconclusive, Sfp inh inactive and ALDH1A1 block inconclusive.
CCOC(=O)c1sc(NC(=O)CSc2nnc(Cc3ccccc3)o2)c(C#N)c1C was read as PLK1 PBD block 1.68µM, RORg inh inactive, Gal4-VP16 FLuc inactive, Sfp inh 3.16µM and ALDH1A1 block 0.562µM.
For COC(=O)[C@@]1(Cc2ccc(OC)cc2)[C@H]2c3cc(C(=O)N(C)C)n(CCc4ccccn4)c3C[C@H]2CN1C(=O)c1ccccc1 the results were RORg inh inactive, Gal4-VP16 FLuc inactive, Sfp inh inactive and ALDH1A1 block inactive.
Screening CC(C)(C)c1ccc(-c2nnc(SC3CCOC3=O)n2Cc2ccccc2)cc1 (stereo unspecified) returned PLK1 PBD block inactive, RORg inh 15.8µM, Gal4-VP16 FLuc inconclusive, Sfp inh inactive and ALDH1A1 block inconclusive.
For CNC(=O)CC12CC3CC(CC(C3)C1)C2 the results were PLK1 PBD block inactive, RORg inh inactive, Gal4-VP16 FLuc inactive, Sfp inh inactive and ALDH1A1 block inactive.
CC(=O)Nc1ccc(-n2c(C)ccc2-c2ccccc2)cc1 was read as PLK1 PBD block inactive, RORg inh inactive, Gal4-VP16 FLuc inactive and Sfp inh inactive.
For CC(=O)c1ccc(OCC(=O)Nc2ccc3c(c2)OCO3)cc1 the results were PLK1 PBD block inactive.
`COc1ccc(S(=O)(=O)N2Cc3ccccc3CC2C(=O)Nc2nccs2)cc1OC` (stereo unspecified) gave PLK1 PBD block inactive, RORg inh inactive, Gal4-VP16 FLuc inactive, Sfp inh inactive and ALDH1A1 block inactive.
Screening COc1ccccc1/C=C\C=N\n1c(-c2ccc(Cl)cc2)n[nH]c1=S returned PLK1 PBD block inconclusive, RORg inh 1.6µM, Gal4-VP16 FLuc inconclusive, Sfp inh inactive and ALDH1A1 block 35µM.
Screening COc1ccc(CC(=O)N2N=C(C)CC2(O)c2cccnc2)cc1OC (stereo unspecified) returned PLK1 PBD block inactive, RORg inh 11.2µM, Gal4-VP16 FLuc inconclusive, Sfp inh inactive and ALDH1A1 block inactive.
For COc1ccccc1N1CCN(C(=O)CSc2nc3ncnc(N)c3[nH]2)CC1 the results were PLK1 PBD block inactive, RORg inh inactive, Gal4-VP16 FLuc inactive, Sfp inh inactive and ALDH1A1 block 28µM.
Screening O=C(NC(=S)Nc1nc(-c2cccc([N+](=O)[O-])c2)cs1)c1ccccc1Cl returned PLK1 PBD block inactive, RORg inh inactive, Gal4-VP16 FLuc inactive, Sfp inh inactive and ALDH1A1 block inactive.
CC(C)C[C@H](NC(=O)c1nc[nH]c1C(=O)N1CCc2ccccc2C1)C(=O)OC(C)(C)C was read as PLK1 PBD block inactive, RORg inh 11µM, Gal4-VP16 FLuc inconclusive and Sfp inh inactive.
`COc1ccc(NC(=S)Nc2cccc(C)n2)cc1` gave PLK1 PBD block inactive, RORg inh inconclusive, Gal4-VP16 FLuc 4.5µM and Sfp inh inactive.
Cc1cccc(CNc2ncncc2-c2ccccc2Cl)c1 was read as RORg inh inactive, Gal4-VP16 FLuc inactive, Sfp inh inactive and ALDH1A1 block inactive.
For O=C(C1CCCN(C2CC(=O)N(c3ccc(F)cc3)C2=O)C1)N1CCCC1 (stereo unspecified) the results were PLK1 PBD block inactive, RORg inh inactive, Gal4-VP16 FLuc inactive and Sfp inh inactive.
Clc1ccc(CNc2ccc(CNc3ncn[nH]3)cc2)c(Cl)c1 was read as PLK1 PBD block inactive, RORg inh inconclusive, Gal4-VP16 FLuc 13µM and Sfp inh inconclusive.
Screening COc1ccc(CCN2C(=O)C3C4C=CC(C5CC45)C3C2=O)cc1OC (stereo unspecified) returned PLK1 PBD block inactive, RORg inh inactive, Gal4-VP16 FLuc inactive, Sfp inh inactive and ALDH1A1 block 4µM.
Screening Cn1c(-c2ccc(Br)o2)nc2ccccc21 returned PLK1 PBD block inactive, RORg inh inactive, Gal4-VP16 FLuc inactive, Sfp inh 40µM and ALDH1A1 block inconclusive.
`Cc1ccccc1C(=O)NC(=S)Nc1ccc(Cc2ccncc2)cc1` gave PLK1 PBD block inactive, RORg inh inactive[10 µM], Gal4-VP16 FLuc inconclusive, Sfp inh inactive and ALDH1A1 block inconclusive.
CC(C)CC(=O)NC(=S)Nc1ccccc1C(=O)Nc1ccccc1 was read as PLK1 PBD block inactive, RORg inh inconclusive, Gal4-VP16 FLuc inactive, Sfp inh inactive and ALDH1A1 block 10µM.
Screening COc1ccc(C2=CC3=C(Br)C(=O)C(C)(OC(=O)c4ccco4)C(=O)C3=CO2)cc1 (stereo unspecified) returned PLK1 PBD block 9.47µM, RORg inh inactive, Gal4-VP16 FLuc inactive, Sfp inh inconclusive and ALDH1A1 block inactive.
O=C(NC(=S)NCc1ccccc1)c1cccc([N+](=O)[O-])c1 was read as PLK1 PBD block inactive, RORg inh 6.3µM, Gal4-VP16 FLuc 5.6µM and Sfp inh inactive.

Compound activity: PubChem, National Center for Advancing Translational Sciences (NCATS)
